High-throughput results (PubChem BioAssay)
HT1080NT lethal: kills 2HG-producing HT-1080-NT fibrosarcoma cells; 1.6% of 360,000 active; HT-1080-NT fibrosarcoma viability, CellTiter-Glo ATP luminescence, 48 h; Potency, µM (series often up to 46.1 µM), without a hit: top-dose activity, negative = less viability, usual class: cytotoxic; AID 686970;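 also: NT is the 2HG producing partner of a matched IDH1 knockdown line; potency is read from the fitted curve at half-maximal effect; 0% = DMSO-treated cells and -100% = media-only wells without cells; nearly all actives have a fitted effect of over 55% in size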
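HT-1080-NT; 750 cells/well; 5% FBS RPMI; 48 h compound, 37 degrees C; CellTiter-Glo luminescence; curve fitting and curve-class assignment.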
TDP1 cell CPT: DT40-hTDP1 cell growth loss with CPT | chicken DT40 Tdp1-/-;hTDP1 cells + 20 nM CPT, ATP luminescence, 48 h | Potency, µM (top dose mostly 46.2 µM), for inactives: at the highest dose activity change, negative = growth inhibition, hits mostly inhibitors | 12% of 420,000 active | AID 686979; also: potency is read from the fitted curve at half-maximal effect; nearly all actives have a fitted effect of over 55% in size
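Cell growth measured by CellTiter-Glo luminescence after a minimum 48 h, 37 C compound exposure with 20 nM CPT in Tdp1-knockout DT40 cells stably expressing hTDP1, seeded 400/well; qHTS titration format.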
TDP1 cell noCPT: qHTS for Inhibitors of human tyrosyl-DNA phosphodiesterase 1 (TDP1): qHTS in cells in absence of CPT. DT40 Tdp1-/- hTDP1 cells, no CPT, ATP luminescence, 48 h. AID 686978, 2013. 15% of 420,000 active. Potency, µM (highest dose often 46.2 µM), inactives show at the highest dose activity change, negative = growth inhibition, actives largely listed as inhibitors; also: potency is read from the fitted curve at half-maximal effect; nearly all actives have a fitted effect of over 55% in size
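Readout: luminescence from CellTiter-Glo after 30 min in the dark at RT. Cells: DT40 Tdp1-/- with stable hTDP1, 400/well. Exposure: compounds alone, ≥48 hr, 37 °C.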
HT1080 IDH1KD tx: HT-1080 IDH1 knockdown cell toxicity (counter line) | HT-1080 IDH1 knockdown viability, ATP luminescence, 48 h | Potency, µM (titrated, usually from 46.1 µM), for the others: at the highest dose activity, negative = toxicity, most hits filed as cytotoxic | 2% of 360,000 active | AID 686971;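 also: potency is read from the fitted curve at half-maximal effect; 0% = DMSO wells and -100% = cell-free medium wells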
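Cytotoxicity counter-line: IDH1KD HT-1080, 48 h, CellTiter-Glo. Curves classed by r2, magnitude and activity.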
IL-1B inflam inh: inflammasome signaling inhibition, IL-1 beta readout; THP-1 LPS/ATP IL-1B secretion, AlphaLISA, 16 h; hits give low values; activity change, % at 57.5 µM; 4.7% of 360,000 active; AID 743279; in the data active = activity change below about -50%; inconclusive = mostly about -30% to -49%
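THP-1 cells pretreated 1 hr with compounds (up to 57.5 uM final), then stimulated with LPS (250 ng/mL final) plus ATP (1.25 mM final); secreted IL-1B measured by AlphaLISA after 16 hr, decreased signal indicating inhibition.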
* hit, by the source's call; i = inactive; ? = inconclusive; / = not tested or not shown; ! = not active in a repeat. Shown are actives, neighbours in structure and some others; about 19% of the full set was active somewhere. Unless noted, calls follow the shape of the dose curve; as a rule, active = well fitted curve in the direction sought with a large enough effect; inconclusive = small, poorly fitted or top-dose-only effect, or another doubt; inactive = no such curve, though single readings can be large; an effect the other way counts as inactive or inconclusive. Unless noted, % is scaled to controls: 0 for no effect and ±100 for the full control effect.

SMILES	HT1080NT lethal	TDP1 cell CPT	TDP1 cell noCPT	HT1080 IDH1KD tx	IL-1B inflam inh
COc1cc(OC)c2c(c1)OC(c1ccccc1)CC2=O (stereo not given)	/	4%	?	/	/
COc1ccc2oc(=O)cc(CN3CCN(Cc4ccc(OC)c(OC)c4OC)CC3)c2c1	-23%	?	?	-14%	-54*
O=C(Cc1ccc[nH]c1=O)c1ccc(F)cc1	/	-1%	-9%	/	/
COc1ccc([C@H]2CC(=O)C=C(c3cc(F)ccc3F)C2)cc1OC	-1%	?	-52%	-11%	-25
CN(C)CCN(C(=O)c1cccc2ccccc12)c1nc2cc3c(cc2s1)OCO3	?	?	?	?	-91*
C=CCc1cccc(/C=N/NC(=O)c2ccccc2Br)c1O	?	?	?	?	276
O=C(Cn1ncc(Cl)c(Cl)c1=O)c1ccc(Cl)cc1	15µM*	2.9µM*	2.6µM*	?	-68*
CCN1C(=S)N[C@@H](c2ccccc2)C(C(=O)OC)=C1C	1%	?	-26%	8%	25
CCN1C(=O)NC2C1N(S(C)(=O)=O)CCN2S(C)(=O)=O (stereo not given)	-1%	0%	0%	1%	21
Cc1ccc(-c2noc(CSc3nnc(CCc4ccccc4)n3-c3ccccc3)n2)cc1	?	16µM*	16µM*	?	-12
CCOc1ccc2nc(N(CCN(C)C)C(=O)c3cc4ccccc4cc3OC)sc2c1	-2%	?	?	-11%	?
CC/C(=C(\c1ccccc1)c1ccc(OCCN(C)C)cc1)c1ccccc1	16µM*	21µM*	18µM*	?	-72*!
CNC(CC(=O)c1ccc([N+](=O)[O-])cc1)C(Cl)(Cl)Cl (stereo not given)	?	2.3µM*	2.6µM*	?	-67*
Cn1c(=O)cc(SCC(=O)N2CCN(c3ccccn3)CC2)c2ccccc21	1%	?	?	-3%	-50*
COc1ccc(C2(c3ccc(OC)cc3)NC(=O)N(CC(=O)Nc3ccc(OC(F)F)cc3)C2=O)cc1	-20%	?	18µM*	-18%	i
O=C1CC(C(=O)N2CCN(c3ccccc3O)CC2)CN1Cc1ccccc1 (stereo not given)	0%	5%	-21%	0%	12
Cc1cc(C)nc(NC(=O)c2ccc([N+](=O)[O-])o2)n1	-3%	?	13µM*	-20%	0
Cc1ccc(N(CC(=O)NCC(O)c2ccccc2)S(=O)(=O)c2ccc(C)cc2)cc1 (stereo not given)	-14%	-1%	-23%	-5%	-94*
Cc1nc(CC(=O)Nc2ccc(C)c(C)c2)cs1	/	8%	-15%	/	/
CCc1nn(CC(=O)N(C)C2CCCCC2)c(=O)c2cc3cc(C)ccc3n12	10%	?	?	15%	11
CN1CCN(C(=O)CCS(=O)(=O)c2cc3c(cc2Cl)NC(=O)CO3)CC1	5%	-7%	-7%	1%	-2
CC(C)C[C@@H]1Cc2[nH][nH]c(=O)c2[C@H](c2ccc(Cl)cc2)O1	2%	-27%	-25%	-9%	33
CCCCCCCCN1C(=O)[C@H](CC(=O)N2CCC(c3ccccc3)CC2)C[C@@]2(C(=O)OC)CC(C)(C)CC=C12	0%	?	16µM*	-2%	-16
O=C(O)CCNC(=O)OCC1c2ccccc2-c2ccccc21	11%	8.2µM*	?	-4%	30
c1ccc(COc2cccc(CN3CCc4ccccc4C3)c2)cc1	12%	-10%	-13%	2%	18
